Artemis endo inh: Artemis endonuclease inhibitors, primary screen, biochemical, fluorescence intensity, FAM/BHQ-1 hairpin substrate | Protein artemis (Homo sapiens), Q96SD1 | recombinant Artemis, quenched FAM hairpin cleavage fluorescence | 30,000 compounds, 0.78% hits | inhibition, % at 10 µM;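 active = at 10 µM dose, at least 30% inhibition, measured as corrected fluorescence normalized to stimulator and neutral control wells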
* hit, by the source's call. The sample as a whole holds a higher share of hits than the screen did.

SMILES	Artemis endo inh
COc1ccc(/C=N/N=C(/N)N[N+](=O)[O-])c(OC)c1	-6.0
C/C(Cl)=C/CC1(CN2CCCC2=O)C(=O)NC(=O)NC1=O	1.2
O=C(COC(=O)Cc1ccccc1)Nc1ncc(Cl)cc1Cl	-12.5
CCN(CC)CCNCC(=O)Nc1ccc(Cl)cc1C(=O)c1ccccc1	-10.1
Cc1cc(NC(=O)COC(=O)c2c(C)nn(Cc3ccccc3Cl)c2C)no1	88.5*

Screens as filed in PubChem BioAssay.
